Source: PubChem BioAssay
HepG2 tox = HepG2 cytotoxicity, counter-screen for TGF-b inhibitors | HepG2 CAGA-GFP viability, ATP luminescence, 18 h | Potency, µM (titrated, usually from 46.1 µM), for inactives: at the highest dose activity change, negative = cytotoxicity, hits mostly cytotoxic | 410,000 compounds, 0.76% hits; note: potency is the fitted concentration of half-maximal effect
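HepG2 CAGA-GFP cells (1000/well, DMEM with 1% FBS) received compound, then TGF-beta at 500 pg/mL final, and were incubated 18 hours at 37 degrees C. Viability was read by CellTiter-Glo luminescence. Media-only wells were set as complete cell-killing and DMSO as no toxicity.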
ATXN viability = cell viability loss in ATXN counter-screen. S2 cells (HEK-293 line with an ATXN2-luciferase reporter) viability, CellTiter-Fluor protease fluorescence, 24 h. Potency, µM (series often up to 56.7 µM), actives largely listed as cytotoxic. 400,000 compounds, 0.49% hits; note: potency is the fitted concentration of half-maximal effect; nearly all actives have a fitted effect of over 40% in size
TGFb SMAD3 inh = inhibitors of TGF-b signaling; HepG2 CAGA-GFP TGF-b/SMAD3 reporter, GFP fluorescence, 18 h; TGF-beta stimulated, 500 pg/mL final; Potency, µM (top dose mostly 46.1 µM), for the others: top-dose activity, negative = inhibition, usual class: inhibitors; 410,000 compounds, 1.2% hits; AID 588855; note: potency is the fitted concentration of half-maximal effect; % is set by controls: 0 for no effect and ±100 for the full control effect; nearly all actives have a fitted effect of over 65% in size
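Inhibition was scored as loss of TGF-beta-induced (500 pg/mL final, 18 hours, 37 degrees C) GFP in HEPG2 cells carrying a CAGA-GFP reporter, in DMEM with 1% FBS. Well GFP was summed per cell; Activity was normalised to unstimulated and stimulated DMSO wells, then concentration-response fitting.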
D3 ag = D3 dopamine receptor (human) agonism; P35462; D3R DiscoveRx beta-arrestin cells, luminescence, 90 min; max activation, %; 410,000 compounds, 0.58% hits; AID 652048; in the data active = max activation above about 30%; note: 0% is about no effect
Target sequence (P35462 whole entry, looked up): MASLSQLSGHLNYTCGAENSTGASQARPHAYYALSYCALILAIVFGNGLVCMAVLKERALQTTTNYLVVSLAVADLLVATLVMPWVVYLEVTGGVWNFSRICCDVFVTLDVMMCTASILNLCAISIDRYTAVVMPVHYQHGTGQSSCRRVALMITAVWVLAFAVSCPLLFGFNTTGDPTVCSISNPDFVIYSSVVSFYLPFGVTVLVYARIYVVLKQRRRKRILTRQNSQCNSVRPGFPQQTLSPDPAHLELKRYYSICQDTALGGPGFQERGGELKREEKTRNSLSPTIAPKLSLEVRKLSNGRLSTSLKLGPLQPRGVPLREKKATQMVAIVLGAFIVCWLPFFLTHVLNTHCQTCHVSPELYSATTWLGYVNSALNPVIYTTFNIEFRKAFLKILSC
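Agonist mode: compounds and dopamine controls were applied to plated cells for 90 min at 37 degrees C after an overnight attachment at 1500 cells/well. Luminescent read-out followed 30 - 60 minutes at room temperature with DiscoveRx detection reagent.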
ATXN2 expr inh = inhibitors of ATXN2 expression. HEK-293 ATXN2-luciferase reporter, luminescence, 24 h. AID 1745845. 360,000 compounds, 0.72% hits. Potency, µM (highest dose often 57 µM), for inactives: at the highest dose activity change, negative = inhibition, hits mostly inhibitors; note: potency is the fitted concentration of half-maximal effect; % is set by controls: 0 for no effect and ±100 for the full control effect; nearly all actives have a fitted effect of over 55% in size
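ATXN2-luciferase reporter cells (luciferase flanked by upstream and downstream ATXN2 gene portions) were treated 24 h at 37 °C with compounds at up to 57 uM. SteadyGlo luminescence gave expression; GF-AFC fluorescence gave viability.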
DRD3 antagonist = D3 dopamine receptor (human) antagonism | P35462 | D3R cells, DiscoveRx beta-arrestin luminescence, antagonist mode; hits give low values | max response, negative = inhibition, % | 360,000 compounds, 2.5% hits | AID 652054; in the data active = max response below about -50%; inconclusive = no clear call, values can overlap the other calls; note: % is set by controls: 0 for no effect and ±100 for the full control effect
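Cells plated overnight at 1500 cells/well, then exposed to library compounds with dopamine controls for 90 minutes at 37 degrees C. DiscoveRx reagent added for 30–60 minutes at room temperature; luminescence read, quantitative HTS format.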
* marks the source's active call; other numbers are inactive results; i = inactive; ? = inconclusive; · = no result shown. This is a sample that favours compounds with a hit; in the whole collection about 4.8% have one here. Unless noted, calls come from the whole dose curve; as a rule, active = well fitted curve in the direction sought with a large enough effect; inconclusive = small, poorly fitted or top-dose-only effect, or another doubt; inactive = no such curve, though single readings can be large; an effect the other way counts as inactive or inconclusive.

SMILES	HepG2 tox	ATXN viability	TGFb SMAD3 inh	D3 ag	ATXN2 expr inh	DRD3 antagonist
Cc1cc(N2CCC(C(=O)Nc3ccc(F)cc3F)CC2)n2nc(C)c(-c3ccc(Cl)cc3)c2n1	-2%	?	2%	7	-2%	·
CCS(=O)(=O)c1cccc(-c2cc(C(=O)NC3CCN(C)CC3)c(C)c3[nH]c4ncc(C)cc4c23)c1	·	·	·	·	1.9µM*	·
c1cnc2c(C3NCCc4c3[nH]c3ccccc43)cccc2c1 (configuration not stated)	-31%	i	19%	-59	-30%	-87*
O=C(CCCc1ccccc1)NC1CC(=O)N(c2ccc(F)cc2)C1 (configuration not stated)	-8%	·	-3%	1	·	·
NC(=O)CC(NC(=O)Cc1cccc2ccccc12)c1ccc(NC2CCCCCC2)c([N+](=O)[O-])c1 (configuration not stated)	-34%	?	-1%	-12	?	-23
Cc1ccc(C(=O)N(Cc2ccc(N(C)C)cc2)CC2CCCO2)cc1 (configuration not stated)	-13%	·	-16%	12	·	·
CCCCN(CC)CCCNC(=O)CCN1N=C(c2ccc(OC)cc2)CCC1=O	-1%	·	-27%	2	·	·
O=S(=O)(NCCNCC=Cc1ccc(Br)cc1)c1cccc2cnccc12	-75%	·	?	·	?	·
O=[N+]([O-])c1cccc(NC(=S)NCc2ccncc2)c1	-17%	?	-7%	-2	-11%	4
COc1ccc(SCC(c2ccccc2)N2CCN(CC(C)C)CCC2=O)cc1 (configuration not stated)	-29%	·	-23%	·	·	·
CCOC(=O)C1=C(CN2CCC(C)CC2)NC(=O)NC1c1ccc(Cl)cc1 (configuration not stated)	-11%	i	?	2	-13%	-86*
COc1ccc(NC(=O)CN2CCN(c3ccccc3C)CC2)cc1	1%	i	11%	-14	-5%	-26
O=C(COc1ccc(Cl)cc1Cl)N/N=C/CCc1ccccc1	-18%	i	-7%	-2	2%	-55*
COc1cc(C#Cc2ccc3cc(C(C)(C)O)oc(=O)c3c2)cc(OC)c1	-30%	?	-8%	31*	-10%	70
Cc1ccc(-n2c3nc(=O)n(C)c(=O)c-3cc3c(Cl)cccc32)c(C)c1	1%	i	7%	-3	5%	·
COc1ccc(CN2CCN(c3ccccn3)CC2)cc1OCc1ccccc1	-58%	i	3%	-20	-22%	-69*
Cc1ccc(C(=O)N/N=C\c2ccc([N+](=O)[O-])s2)cn1	-7%	i	-24%	3	?	-4
Oc1ccc(/C=N/Nc2nccnc2Cl)cc1	-78%	i	0%	-7	22%	?
CN1c2ccccc2C(O)=C(C(=S)Nc2ccc(Cl)cc2)S1(=O)=O	-48%	?	-10%	4	-16%	-87*
COc1ccc(NS(=O)(=O)c2cc3[nH]c(=O)c(=O)[nH]c3cc2C)cc1Cl	5%	i	-5%	-1	-4%	·
Cc1c(C(=O)Nc2ccncc2)oc2ccccc12	-34%	i	3%	52*	31%	22
Cc1ccc(-c2n[nH]c3c2C(c2cccs2)N(c2ccc(Cl)cc2)C3=O)cc1 (configuration not stated)	13µM*	?	11µM*	4	?	·
CC(=O)Oc1c(C)cc(Cl)cc1C(=O)Nc1ccc([N+](=O)[O-])cc1Cl	-42%	28µM*	?	5	?	4
